RE007 growth inh: qHTS Assay for Inhibitors of the HIV-1 protein Vpr; Potency, µM (doses to about 92.2 µM), inactives show at the highest dose activity change, negative = less growth, hits mostly inhibitors; S. pombe RE007 Vpr strain, BacTiter-Glo ATP luminescence, 24 h; hit rate 0.21% among 360,000; active = well fitted falling curve with a large enough effect; inconclusive = small, poorly fitted or top-dose-only effect; inactive = no such curve, though single readings can be large or run the other way; note: % is set by controls: 0 for no effect and ±100 for the full control effect; nearly all actives have a fitted effect of over 50% in size
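Fission yeast strain RE007, carrying one chromosomally integrated HIV-1 vpr copy, was seeded at OD 0.01 in PMG+AL medium with 23 nL pinned compound. After 24 h at 30 °C and 99% humidity, viability was read by BacTiter-Glo luminescence.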
NS1 function inh: qHTS Assay for Inhibitors of Influenza NS1 Protein Function. Potency, µM (titrated, usually from 46.1 µM), without a hit: at the top dose activity, positive = more growth. hit rate 0.4% among 270,000. AID 2326, 2010; calls by dose curve; note: actives are rising curves; nearly all actives have a fitted effect of over 50% in size
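S. cerevisiae expressing influenza A NS1, grown in glucose, washed, then diluted 1:100 into pH 6.0 -URA galactose medium with 23 nl compound. Growth recovery read as OD600; NS1-free strain serves as control.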
LmPK inhibitor: qHTS Assay for Inhibitors of Leishmania Mexicana Pyruvate Kinase (LmPK) | Q27686 | purified LmPK, Kinase-Glo ATP luminescence, 1 h | Potency, µM (titrated, usually from 57.5 µM), for the others: at the top dose activity change, negative = inhibition, usual class: inhibitors | hit rate 0.37% among 290,000; note: % is set by controls: 0 for no effect and ±100 for the full control effect
Target sequence (Q27686 whole entry, looked up): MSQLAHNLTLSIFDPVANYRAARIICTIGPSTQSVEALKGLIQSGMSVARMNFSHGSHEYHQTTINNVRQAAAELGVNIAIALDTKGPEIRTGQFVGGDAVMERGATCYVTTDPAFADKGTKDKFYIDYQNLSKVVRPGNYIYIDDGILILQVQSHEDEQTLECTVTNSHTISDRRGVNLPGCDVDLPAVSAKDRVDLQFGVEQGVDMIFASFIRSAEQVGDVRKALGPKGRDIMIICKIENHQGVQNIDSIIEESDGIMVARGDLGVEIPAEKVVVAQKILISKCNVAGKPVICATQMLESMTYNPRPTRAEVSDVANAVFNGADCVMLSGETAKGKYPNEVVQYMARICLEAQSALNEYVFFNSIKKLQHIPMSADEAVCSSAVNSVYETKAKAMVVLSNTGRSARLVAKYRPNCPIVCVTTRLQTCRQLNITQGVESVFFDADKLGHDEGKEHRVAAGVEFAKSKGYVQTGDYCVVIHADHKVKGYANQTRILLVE
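Kinase-Glo luminescence read after 1 h RT reaction of 0.1 nM LmPK with 0.5 mM PEP and 0.1 mM ADP. Activity scaled between uninhibited and enzyme-free controls.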
Tb PYK inh: qHTS of Trypanosoma Brucei Inhibitors. pyruvate kinase (Trypanosoma brucei), Q57TT1. AID 624173, 2012. hit rate 0.12% among 410,000. TbPYK enzyme, Kinase-Glo Plus ATP luminescence, 45 min. Potency, µM (doses to about 76.8 µM), for inactives: at the highest dose activity, negative = inhibition, usual class: inhibitors; note: % is set by controls: 0 for no effect and ±100 for the full control effect; nearly all actives have a fitted effect of over 50% in size
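Luminescence from Kinase-Glo Plus, added after a 45-minute room-temperature reaction, served as the end-point read-out. The enzyme and substrate were preincubated with compound before ADP (130 uM final) initiated turnover. Concentration-effect curves came from normalized qHTS data.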
AMA1 RON2 block: qHTS for Inhibitors of AMA1-RON; Towards Development of Antimalarial Drug Lead: Primary Screen. Plasmodium falciparum AMA1 (3D7) - RON2 peptide interaction. AlphaScreen AMA1-biotinylated RON2 peptide binding. Potency, µM (doses to about 58.2 µM), for the others: at the top dose activity change, negative = inhibition, most hits filed as inhibitors. hit rate 0.2% among 360,000. AID 720542, 2013;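 note: 0% = vehicle wells and -100% = peptide control; nearly all actives have a fitted effect of over 45% in size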
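AMA1 (3D7) with his tag at 25 nM final met compounds first, then biotinylated RON2 peptide at 25 nM; detection used donor plus acceptor beads, 10 µg/mL apiece, read by AlphaScreen after 30 min at room temperature.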
Active calls of the source: *; ? = inconclusive; / = no result shown; [ ] = dose if it differs, or a comment. Most compounds without a hit are left out; they make up all but 0.92% or so of the library. Unless noted, calls come from the whole dose curve; as a rule, active = well fitted curve in the direction sought with a large enough effect; inconclusive = small, poorly fitted or top-dose-only effect, or another doubt; inactive = no such curve, though single readings can be large; an effect the other way counts as inactive or inconclusive. Potency is the fitted concentration of half-maximal effect.

SMILES	RE007 growth inh	NS1 function inh	LmPK inhibitor	Tb PYK inh	AMA1 RON2 block
COc1ccccc1Nc1ccc2c(O)cc(S(=O)(=O)O)cc2c1	-3.2%	/	/	?	20µM*
OC1=C(O)c2nc3cc(C(F)(F)F)ccc3nc21	-16.8%	7.5%	-23.6%	4.3%	28.2µM*
Cc1cccc(-n2ncc3c(N4CCN(c5ccccc5)CC4)ncnc32)c1	/	/	/	-4.5%[15.4 µM]	/
O=S(c1ccccc1O)S(=O)c1ccccc1O (stereo unspecified)	35.5µM*	/	/	4.47µM*	0.2%
CN(CC(=O)N1CCOCC1)Cc1c(Cl)cccc1NC(=O)c1ccccc1	/	/	/	-4.8%	/
O=C(NCCO)c1cccc2c1C(=O)c1ccccc1-2	-21.8%	14.3%	-1.9%	1.6%	-3.9%
CC(=O)[C@]1(O)CC[C@@H]2[C@H]3C[C@@H](C)C4=CC(=O)CC[C@@]4(C)C3[C@@H](O)C[C@]21C (stereo partly specified)	/	-2.9%	/	/	/
O=C(CNC(=O)c1ccccc1)OCC(=O)c1cccs1	-15.6%	3.9%	-0.4%	-2.1%	-3.4%
COC(=O)C1=C(C(=O)OC)[C@@H]2N(C)c3ccc(OC)cc3[C@@]23C[C@@H](C(=O)OC)N(S(=O)(=O)c2cccs2)C3=N1	/	/	-0.3%[11.5 µM]	/	/
Nc1nc2ccccc2n1C(=O)c1ccccc1	?	1.1%	6.31µM*	?	59.0%
CCOc1ccc(/C=N/n2cc(-c3ccccc3)[nH]c2=S)cc1	14.6%	-5.6%	-6.6%	-35.0%	92.1%
CCCCCCCCCCCCOCCOCCOCCOCCOCCOCCOCCOCCOCCO	/	/	/	0.7%	/
CN(C)c1ccc(-c2csc(C(O)c3ccccc3)n2)cc1 (stereo unspecified)	8.3%[18.4 µM]	/	/	5.6%	25.1µM*
COc1ccc(NC(=O)Cc2ccccc2)cn1	28.4%	/	-1.1%	-1.7%	2.7%
COc1ccc(OC)c(NC(=O)c2oc3ccccc3c2NC(=O)C2CC2)c1	18.2%	9.6%	3.4%	3.9%	14.1%
Cc1cccc(NC(=O)c2ccoc2C)n1	-20.6%	-5.7%	?	-7.7%	0.8%
CCCOc1ccc(CCc2n[nH]c(=S)n2-c2ccccc2)cc1	-2.0%	3.3%	-0.9%	?	122.9%
Cc1cc(F)ccc1NC(=O)C1CCCN(S(=O)(=O)c2ccc3c(c2)CCCC(=O)N3)C1 (stereo unspecified)	/	/	/	-0.6%	/
COc1ccc(NC(=O)/C(Cl)=C(/Cl)S(=O)Cc2ccccc2)cn1 (stereo unspecified)	44.7µM*	-175.4%	2.4%	-5.0%	0.9%
Cc1cccc(Oc2ccc(N)cc2)c1	-10.4%	-4.3%	2.2%	2.0%	-14.0%
CC(=O)Nc1ccc(Nc2nc3ccc(C)cc3n3nnnc23)cc1	/	/	/	0.4%	/
Cc1ccc(NC2Sc3ccccc3NC2=O)cc1 (stereo unspecified)	25.7%	/	-9.3%	14.1µM*	-2.5%
CCCCc1nc2c(c3c1C[C@H](C)OC3)CN(S(=O)(=O)c1ccc(Cl)c3nonc13)CC2	/	/	-5.9%[11.5 µM]	/	/
COc1ccc(OCc2cccc(C(=O)O)c2)cc1	-18.3%	-52.9%	15.8µM*	-19.0%	-10.1%
COc1ccc(C(C#N)=C2C=C(Cl)C(=NO)C=C2Cl)cc1	-8.7%	/	/	-1.0%	22.4µM*
SMILES	RE007 growth inh	NS1 function inh	LmPK inhibitor	Tb PYK inh	AMA1 RON2 block
CCOc1ccc(OCc2cccc(C(=O)O)c2)cc1	?	-139.7%	6.31µM*	?	0.0%
CC12CC3(C)CC(C)(C1)CC(C(=O)NC1=NCCS1)(C2)C3	25.1µM*	/	/	0.7%	8.2%
Cc1ccc(NCc2n[nH]c(=S)n2-c2ccccc2)cc1	5.6%	0.3%	1.6%	2.82µM*	-0.8%
COc1ccc(C(C#N)=C2C=CC(=NO)C(C)=C2Cl)cc1	2.5%	/	/	-4.3%	3.16µM*
CCCCc1nc2c(c3c1C[C@H](C)OC3)CN(C(=O)Nc1ccc(OC)cc1)CC2	/	/	-8.7%[11.5 µM]	/	/
O=[N+]([O-])c1cc(Br)c(Nc2ccccc2)c([N+](=O)[O-])c1	-9.1%	-63.9%	-5.0%	1.1%	25.1µM*
COc1cccc(CN2CCN(Cc3cccc(F)c3)CC2)c1	-14.3%	-2.9%	0.3%	21.8%	15.8µM*
O=C(O)c1ccc(N/N=C/c2ccc3nccnc3c2)cc1	?	-35.3%	15.8µM*	?	4.3%
O=C(NC1CCCC1)c1ccc(Cl)s1	-14.8%	-11.4%	-3.0%	-4.3%	-7.5%
CCc1nn2cc(-c3ccccc3)nc2s1	?	-39.7%	11.2µM*	?	?
S=c1[nH]nc(CCSCc2ccccc2)n1-c1ccccc1	7.2%	9.4%	-7.4%	5.62µM*	68.7%
Nc1ccc(Oc2cccc(Oc3ccc(N)cc3)c2)cc1	69.8%	/	7.0%	-1.0%	31.6µM*
COc1ccc(-n2c(CCc3ccccc3)n[nH]c2=S)cc1	-3.5%	7.6%	-8.4%	?	89.0%
CN1c2ccsc2/C(=N/Nc2ccccc2)CS1(=O)=O	44.7µM*	/	-1.0%	-13.4%	-24.8%
CC(C)=CC(=O)Nc1ccccc1C(N)=O	7.5%	-4.1%	-11.4%	1.7%	6.7µM*
COC(=O)C(C(=O)OC)C1c2ccccc2C=C(C)N1C(=O)OC (stereo unspecified)	/	/	-0.7%[11.5 µM]	/	/
COc1cc(SSc2cc(OC)cc([N+](=O)[O-])c2N)c(N)c([N+](=O)[O-])c1	?	14.3%	15.7%	2.82µM*	?
O=C1Nc2ccccc2SC1c1ccccc1 (stereo unspecified)	-8.5%	-5.0%	3.2%	-1.2%	-2.6%
CN1C(=O)c2ccccc2Sc2ccc(NC(=O)N3CCN(c4ccc(F)cc4)CC3)cc21	/	/	/	-0.1%	/
O=C1[C@@H]2[C@@H](CN3CN(c4ccccc4)N=C(c4ccccc4)[C@@]23c2ccccc2)C(=O)N1c1ccccc1	39.8µM*	/	/	-20.8%	19.8%
Nc1nc2ccccc2n1C(=O)c1cccs1	-11.6%	/	-10.1%	-7.7%	24.9%
COc1ccc(C(=O)n2c(N)nc3ccccc32)cc1OC	-13.6%	-5.3%	-2.3%	-2.0%	129.3%
Cc1[nH]n(-c2ccc([N+](=O)[O-])cc2)c(=O)c1C=NCCN1CCN(C(=O)C(C)C)CC1	?	/	14.1µM*	-10.3%	53.7%
CCOC(=O)Cc1csc(NC(=O)c2c(C)noc2C)n1	11.0%	/	/	-1.1%	14.7%
S=c1[nH]c(-c2ccccc2)cn1/N=C/c1ccncc1	2.6%	-0.2%	4.47µM*	?	62.8%
Oc1ccc(CCc2n[nH]c(=S)n2-c2ccc(F)cc2)cc1	10.7%	-1.9%	7.94µM*	?	65.3%
CN(C)[C@@H]1C(=O)C(C(N)=O)=C(O)[C@]2(O)C(=O)C3=C(O)c4c(O)cccc4[C@](C)(O)[C@H]3C[C@@H]12	/	15.0%	/	/	/
Cc1ccc(C(=O)Nc2ccc(-n3c(C)nc4ccccc4c3=O)cc2)cc1[N+](=O)[O-]	/	/	/	-12.0%	/

Assay outcomes from PubChem BioAssay.
